From PubChem
An excerpt weighted towards active compounds, which were near 3% of everything screened.
CF NFkB block – inhibitors of cystic fibrosis induced NF-kB; KKLEB NF-kB-GFP reporter, PAF-induced, GFP fluorescence overnight; inhibition, % at 5 µM; 0.86% of 360,000 active; AID 588850;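 active means at least 50% inhibition at 5 µM, scaled per plate between neutral and stimulator controls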;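 further: PAF is a Pseudomonas aeruginosa culture filtrate used as stimulus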
MITF TRPM1 inh – inhibitors of MITF-driven TRPM1 promoter in melanoma cells | inhibition, % at 12.5 µM | 0.83% of 330,000 active | SK-MEL-5 TRPM1 promoter luciferase, 24 h | AID 488899;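 active means mean inhibition across replicates of 60% or more, whatever share of single replicates reaches that level; inconclusive means some that reach 60%, reason not given; inactive means mean inhibition across replicates below 60%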
HIF-2a inh – HIF-2a inhibition; 786-0 RCC cells HIF-2a reporter, luciferase luminescence, overnight; inhibition, % at 18.8 µM; 0.72% of 360,000 active; AID 624352;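 active means inhibition of the luminescence signal of 40% or more relative to plate controls, in a single-dose primary screen at 18.75 µM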
ABHD5 PLIN5 PPI – ABHD5-PLIN5 protein interaction inhibition; Split G. princeps luciferase complementation, luminescence, 4 h; AID 602281; 0.78% of 360,000 active; inhibition, % at 4 µM; Q00G26+Q8WTS1;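 active means inhibition above the mean inhibition across every tested compound plus 3 SD, cut at about 22% in these data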
Target sequence (Q00G26 whole entry, looked up): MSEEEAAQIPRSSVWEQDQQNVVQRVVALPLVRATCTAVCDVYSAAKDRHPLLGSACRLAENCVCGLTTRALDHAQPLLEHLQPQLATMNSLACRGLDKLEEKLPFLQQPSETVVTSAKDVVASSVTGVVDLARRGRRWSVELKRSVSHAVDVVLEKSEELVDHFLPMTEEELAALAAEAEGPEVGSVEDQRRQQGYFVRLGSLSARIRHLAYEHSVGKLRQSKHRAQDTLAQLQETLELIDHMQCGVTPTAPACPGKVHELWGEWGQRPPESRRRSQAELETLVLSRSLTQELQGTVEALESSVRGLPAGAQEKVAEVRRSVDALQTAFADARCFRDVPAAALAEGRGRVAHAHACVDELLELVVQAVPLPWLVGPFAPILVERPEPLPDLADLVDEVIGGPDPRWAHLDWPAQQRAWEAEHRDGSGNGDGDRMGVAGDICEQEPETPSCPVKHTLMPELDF
Target sequence (Q8WTS1 whole entry, looked up): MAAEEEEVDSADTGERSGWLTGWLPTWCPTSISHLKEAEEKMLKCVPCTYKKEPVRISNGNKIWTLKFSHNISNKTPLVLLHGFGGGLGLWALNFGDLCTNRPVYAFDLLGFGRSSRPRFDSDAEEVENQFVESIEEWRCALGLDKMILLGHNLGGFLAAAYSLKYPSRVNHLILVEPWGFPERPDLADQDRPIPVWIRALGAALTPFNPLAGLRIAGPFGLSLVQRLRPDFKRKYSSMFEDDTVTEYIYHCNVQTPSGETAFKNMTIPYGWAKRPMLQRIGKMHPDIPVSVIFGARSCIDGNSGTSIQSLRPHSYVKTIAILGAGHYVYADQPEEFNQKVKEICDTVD
Peg3 prom inh-1 – reduces Peg3 promoter-driven luciferase expression in HeLa. HeLa PEG-Prom luciferase reporter, luminescence, overnight. inhibition, % at 20 µM. 1.7% of 360,000 active. AID 588405;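 active means inhibition of at least 50% at 20 µM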
KKLEB cytotox – counter-screen for CF NF-kB inhibitors: cytotoxicity; KKLEB CF airway cells viability, ATPlite luminescence, overnight; hits give low values; cells stimulated with P. aeruginosa culture filtrate; activity change (cytotoxicity), % at 5 µM; 0.36% of 360,000 active; AID 602141;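 active means corrected activity change at or below -50% at 5 µM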
Peg3 prom inh-2 – Peg3 promoter inhibition confirmation. 84% of 1,300 active. AID 602417. shares compounds with Peg3 prom inh-1. inhibition, % at 20 µM. HeLa PEG-Prom luciferase reporter, luminescence, overnight;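 active means at 20 µM dose, 40% or more inhibition averaged across four replicates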
A number is an active result; i = inactive; ? = inconclusive; nt = no result shown; ! = not active in a repeat.

SMILES | CF NFkB block | MITF TRPM1 inh | HIF-2a inh | ABHD5 PLIN5 PPI | Peg3 prom inh-1 | KKLEB cytotox | Peg3 prom inh-2
COc1cc(-c2cc(C(=O)Nc3cc(S(=O)(=O)N4CCOCC4)ccc3C)c3ccccc3n2)cc(OC)c1OC | i | i | i | i | 53 | i | 53
COc1ncnc2c1ncn2CCCNCC(C)c1ccccc1 (stereo unspecified) | i | nt | i | i | i | i | nt
CCN1CCN(C(=O)C(=O)c2cn(CC(=O)N(CC)CC)c3ccccc23)CC1 | i | i | i | i | 63.1 | i | nt
CC1=C(CC[C@@H](C)CO)OC2CC3C4CCC5CC(O)CCC5(C)C4CC(=O)C3(C)C12 (stereo partly specified) | i | nt | i | i | 65 | i | 58
CCCCCCCn1c(=N)n(CC(O)c2ccco2)c2ccccc21 (stereo unspecified) | i | i | i | i | 80.3 | i | 90.7
Cc1ccnc(NC(c2ccccc2)c2ccc3cccnc3c2O)c1 (stereo unspecified) | i | i | i | i | i | i | nt
COc1ccc(NC(=O)c2cc3ccccc3oc2=O)cc1 | i | nt | i | i | 55.4 | i | i
CCOC(=O)c1cc2c(=O)n3ccccc3nc2n(C(C)C)c1=NC(=O)c1c(-c2c(F)cccc2Cl)noc1C | i | i | i | i | 64.5 | i | 43.0
COc1ccc(CNCCC(c2ccccc2)c2ccc(OC(C)C)cc2)cc1OC (stereo unspecified) | i | 74 | i | i | 101 | i | 97
Cc1sc2nc(C(C)C)nc(SCC(=O)N3c4ccccc4CC3C)c2c1C (stereo unspecified) | i | i | i | i | i | i | nt
COc1ccc(/C=C2/CCCC(CN(C)C)C2=O)cc1 (stereo unspecified) | i | 68 | i | i | 98 | i | 99
Cc1ccc(C(=O)Nc2nc3ccccc3[nH]2)cc1 | i | 73 | 63 | i | 71 | -52 | 64
COc1cc(/C=C/C(=O)CC(=O)/C=C/c2ccc(O)c(OC)c2)ccc1O | i | i | i | 32 | 64 | i | i
O=C(CN1C(=O)NC(c2ccccc2)(c2ccccc2)C1=O)NCCc1ccc(F)cc1 | i | i | i | i | i | i | nt
Cc1c(NC(=O)c2nn(CC(C)C)c(=O)c3ccccc23)c(=O)n(-c2ccccc2)n1C | i | i | i | i | i | i | nt
CCOC(=O)CSC1=NC(=O)/C(=C\c2ccc(Cl)cc2)S1 | i | 66.0 | i | i | 87.8 | i | i
Cc1ccccc1S(=O)(=O)N1C(c2ccc(Cl)c(Cl)c2)CC=C(C(=O)O)C1c1cccc(Br)c1 (stereo unspecified) | nt | nt | i | i | nt | nt | nt
CCCCC(=O)NC(c1ccc(OC)cc1)c1ccc2cccnc2c1O (stereo unspecified) | i | nt | i | i | 52 | i | 69
CCO[C@H]1OC(C(=O)NCc2ccccc2)=C[C@@H](C(C)(C)C)[C@@H]1CCCO | i | i | i | i | i | i | nt
COc1cccc(COC(=O)C2CCN(C(=O)c3ccc(F)cc3)CC2)c1OC | i | i | i | i | i | i | nt
COc1ccc(CN(CCN(C)C)c2ccccn2)cc1 | i | i | i | i | i | i | nt
CC(C)CCCCCCCCCCCCC(=O)NCC(=O)NC1C(O)C(O)C(Nc2ncnc3nc[nH]c23)OC1C(O)CO (stereo unspecified) | 90.4 | 76.2 | 69.4 | i | 99.9 | i | 99.3
COC(=O)c1cn(NC(=O)C2CCC(C)CC2)c(=O)c2ccccc12 (stereo unspecified) | i | i | i | i | i | i | nt
CCOc1ccc(NC(=O)c2cnccn2)cc1 | i | i | i | i | i | i | nt
CSCCC(NS(=O)(=O)c1ccccc1)C(=O)OC(C)C(=O)Nc1ccc(Cl)cn1 (stereo unspecified) | i | i | i | i | i | i | nt
SMILES | CF NFkB block | MITF TRPM1 inh | HIF-2a inh | ABHD5 PLIN5 PPI | Peg3 prom inh-1 | KKLEB cytotox | Peg3 prom inh-2
C/C(=N\NC(=O)c1cc(C)nc2ccccc12)c1ccncc1 | i | i | i | i | i | i | nt
COc1ccccc1NC(=O)c1cc(-c2cc(OC)c(OC)c(OC)c2)nc2ccccc12 | i | i | i | i | 54 | i | 74
Cc1ccc(CNC(=O)CCC(=O)Nc2nnc(C)s2)cc1 | i | i | i | i | i | i | nt
CCOc1ccccc1NC(=O)c1cc(-c2cc(OC)c(OC)c(OC)c2)nc2ccccc12 | i | i | i | i | i | i | nt
CC1=CC(C)[C@H](/C=N/n2c(=O)[nH]c3c([nH]c4ccc(C)cc43)c2=O)C(C)C1 (stereo partly specified) | i | i | i | i | 61.5 | i | i
COc1cccc(/C=N/NC(=O)c2c(C)nc3ccc(Cl)cn23)c1O | i | 70 | i | i | 56 | i | 71
Cn1cnc([N+](=O)[O-])c1Sc1nc(N)nc2c1ncn2C1OC(CO)C(O)C1O (stereo unspecified) | i | i | i | i | 61 | i | 64
COc1cccc(NC(=O)CN(C)CC(=O)Nc2ccc3c(c2)OCO3)c1 | i | i | i | i | i | i | nt
CC(=O)c1sc2c(c1OC(=O)c1ccc(Cl)cc1Cl)c(=O)n(-c1ccccc1)c(=S)n2-c1ccccc1 | 53.9 | 63.1 | i | i | 79.6 | i | 58.6
Cc1nc(C)c(C(=O)N/N=C/c2cc(Br)ccc2O)s1 | i | 63 | i | i | 50 | i | 61
Cn1ccc(NS(=O)(=O)c2cc(Br)ccc2Br)n1 | i | i | i | i | i | i | nt
CC(=O)c1ccc(Nc2nc(C(N)CCc3ccccc3)cs2)cc1 (stereo unspecified) | i | nt | i | i | i | i | nt
COCCn1c(C)cc(C(=O)CSc2nnnn2C2CCCC2)c1C | i | i | i | i | i | i | nt
COc1ccc(OCC(=O)Nc2ccc3c(c2)nc(CCn2ccccc2=O)n3C)cc1 | i | i | i | i | i | i | nt
CCOc1cc(CNCCCN2CCOCC2)ccc1OCC(=O)Nc1cccc2ccccc12 | i | i | i | i | 50.2 | i | 64.4
C(=N\Nc1nc(-c2cccnc2)nc2ccccc12)/c1ccccc1 | i | nt | i | i | i | i | nt
O=C(CNC(=O)Cc1cccc2ccccc12)NCc1ccc(F)cc1 | i | i | i | i | i | i | nt
COC1OC(c2ccccc2)=C(c2cnc(N)nc2)c2ccc(F)cc21 (stereo unspecified) | nt | nt | i | i | nt | nt | nt
Cc1ccc(C)c(OCC(O)CN2CCC(CN3C(=O)c4cccc5cccc(c45)C3=O)CC2)c1 (stereo unspecified) | i | nt | i | i | 99 | i | 97
O=C(C[C@H]1C(=O)N(CCc2ccccc2)C[C@@H]1Cc1ccccc1)Nc1ccccc1 | i | i | i | i | i | i | nt
C[C@H](NC(=O)N1CCn2c1nc1ccccc12)C(=O)NCc1ccc2c(c1)OCO2 | i | i | i | i | i | i | nt
COc1ccc(C(=O)NC(C)c2ccccc2)cc1Br (stereo unspecified) | i | i | i | i | i | i | nt
